Hits are enriched below; roughly 2.9% of the tested compounds scored in any of these assays.
pPAFAH inh = pPAFAH (human) enzyme inhibition; AID 463082; recombinant pPAFAH, FP-rhodamine probe fluorescence polarization; Q13093; 330,000 tested, 1.5% active; inhibition, % at 3.39 µM;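 active = inhibition above the mean inhibition across the screen plus 3 SD, cut at about 25% in these data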;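 note: inhibitors block binding of the rhodamine activity-based probe so polarization drops; 0% = enzyme with DMSO and 100% = wells lacking pPAFAH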
EBNA-1 inhibitor = blocks EBNA-1 binding to DNA | EBNA-1 DNA binding, fluorescence polarization | inhibition, % at 14.8 µM | 300,000 tested, 0.34% active | AID 1950; in the data active = inhibition above about 28%
PAFAH1B3 FP inh = blocks human PAF acetylhydrolase 1B catalytic subunit 3; Q15102; 340,000 tested, 0.28% active; inhibition, % at 3.39 µM; recombinant PAFAH1B3, FP-rhodamine probe, fluorescence polarization;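 active = inhibition above the screen-wide average of all tested compounds plus 3 SD, cut at about 25% in these data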;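 note: 0% = enzyme with DMSO only and 100% = wells lacking PAFAH1B3 protein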
PAFAH1B2 inh = inhibitors of human PAFAH1B2; P68402; recombinant PAFAH1B2, FP-rhodamine activity probe, fluorescence polarization; inhibition, % at 3.39 µM; 340,000 tested, 1.2% active;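 active = inhibition above the mean of all tested compounds plus 3 SD, cut at about 24% in these data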;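 note: 0% = enzyme with DMSO and 100% = wells lacking PAFAH1B2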
Target sequence (P68402 whole entry, looked up): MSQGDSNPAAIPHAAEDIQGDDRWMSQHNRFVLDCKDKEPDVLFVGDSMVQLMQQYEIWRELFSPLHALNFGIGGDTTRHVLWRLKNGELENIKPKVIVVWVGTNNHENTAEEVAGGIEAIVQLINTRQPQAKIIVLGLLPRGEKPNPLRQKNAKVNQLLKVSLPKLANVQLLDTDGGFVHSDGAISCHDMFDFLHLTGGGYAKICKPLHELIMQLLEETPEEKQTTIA
PAFAH2 FP inh = inhibitors of human PAFAH2 | 340,000 tested, 0.99% active | recombinant PAFAH2, FP-rhodamine activity probe, fluorescence polarization | Q99487 | inhibition, % at 3.39 µM | AID 492956;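 active = inhibition above the mean over all tested compounds plus 3 SD, cut at about 30% in these data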;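 note: inhibitors block probe labeling of enzyme so polarization drops; 0% = enzyme with DMSO and 100% = wells lacking PAFAH2 protein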
ZTA DNA inh = blocks Epstein-Barr virus ZTA, an EBNA-1 counter-screen; P03206; ZTA-DNA binding, fluorescence polarization; inhibition, % at 11 µM; 320,000 tested, 0.15% active; AID 2234; in the data active = inhibition above about 33%
Target sequence (P03206 whole entry, looked up): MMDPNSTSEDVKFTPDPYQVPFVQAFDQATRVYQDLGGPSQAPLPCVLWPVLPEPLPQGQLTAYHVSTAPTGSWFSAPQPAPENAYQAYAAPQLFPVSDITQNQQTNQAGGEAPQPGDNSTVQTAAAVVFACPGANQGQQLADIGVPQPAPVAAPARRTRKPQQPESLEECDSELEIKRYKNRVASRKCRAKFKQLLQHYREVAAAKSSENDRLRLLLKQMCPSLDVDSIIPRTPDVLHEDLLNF
* = called active by the depositor; / = no result shown.

SMILES	pPAFAH inh	EBNA-1 inhibitor	PAFAH1B3 FP inh	PAFAH1B2 inh	PAFAH2 FP inh	ZTA DNA inh
Cc1cc(C)n(C(=O)/C(C#N)=N/Nc2cc(Cl)cc(Cl)c2)n1	2	-3	1	8	7	12
O=C1CC(SCCc2nc3ccccc3[nH]2)C(=O)N1c1ccc(Cl)cc1 (configuration not stated)	2	-9	1	32*	-7	6
CC(=O)Nc1ccc(S(=O)(=O)NCCC(=O)NC(C)c2cccs2)cc1 (configuration not stated)	1	/	5	3	-10	/
O=C(O)CCc1ccc(-c2cccs2)n1CCc1ccccc1	34*	6	-11	7	-1	-7
C=CCNC(=O)c1onc(CSc2ccc(Cl)cc2)c1C(=O)NCC=C	0	5	-5	25*	-8	7
CC(C)NC1=C(Cl)C(=O)c2ccccc2C1=O	-1	-7	8	1	-1	-2
O=C(O)c1cccc(-n2cccc2/C=C2/NC(=O)N(c3ccc(Cl)cc3)C2=O)c1	/	/	36*	28*	72*	/
Cn1c(=O)c2c(nc(N/N=C/c3ccncc3)n2Cc2ccccc2)n(C)c1=O	6	-6	-5	6	4	-15
CCCCCCCC/C=C\CCCCCCCC(=O)O	4	15	6	16	15	11
COc1ccc(NC(=O)COC(=O)CCSc2ccccc2)cc1OC	20	/	7	10	0	/
CC[N+]1(C)CCC(O)(c2ccc(OC)cc2)C(C(=O)c2ccc(OC)cc2)C1 (configuration not stated)	/	/	13	4	-5	/
CCCc1cc(=O)[nH]c(SCc2ccc(F)cc2)n1	31*	-11	6	11	2	-6
COc1ccc(NC(=S)N2CCC(c3nc4ccc(Cl)cc4[nH]3)CC2)c(OC)c1	31*	2	7	-3	-6	0
N#C/C(=C/c1ccc(O)c(O)c1)C(=O)NCc1ccc(Cl)cc1	30*	-10	12	53*	35*	1
CC1SC2(NC1=O)C1CC3CC(C1)CC2C3 (configuration not stated)	1	-2	0	28*	1	10
O=C(CCc1ccccc1)c1c(O)cc(O)cc1O	10	-4	1	42*	4	3
O=S(=O)(c1ccc2c(c1)CCCN2)N1CCCC1	-2	/	-1	7	-1	4
Cc1ccc(C(=O)N2CCN(c3ccc(NC(=S)NC(=O)Cc4ccccc4)cc3)CC2)cc1	25*	4	9	1	6	3
O=C(COC(=O)c1cccc(S(=O)(=O)N2CCN(c3ccccc3)CC2)c1)NCc1ccco1	26*	7	9	5	15	-4
CCN(CC(=O)NCc1cccs1)C(=O)CCCOc1ccc(C(C)(C)C)cc1	16	/	1	25*	-5	-22
CCOC(=O)/C=c1\s/c(=C\c2ccc(C(F)(F)F)cc2)c(=O)n1CC(=O)NCc1ccco1	-2	-19	-1	-4	-7	1
O=C(CCSc1ccc(Cl)cc1)NCc1ccncc1	2	-5	0	12	-3	-5
CCOC(=O)C(=Nc1ccc(Cl)cc1)NO	7	8	1	4	3	15
CN(C)c1ccc2c(c1)C(=NO)c1ccccc1-2	/	/	7	4	0	/
CN1C(=O)/C(=C/c2ccc(O)c([N+](=O)[O-])c2)N(C)C1=S	-3	-8	-1	7	0	5
SMILES	pPAFAH inh	EBNA-1 inhibitor	PAFAH1B3 FP inh	PAFAH1B2 inh	PAFAH2 FP inh	ZTA DNA inh
O=C(COC(=O)Cc1ccsc1)NNC(=O)c1ccccc1	26*	/	3	3	-3	/
Cc1cc2cc(C(c3nnnn3Cc3ccco3)N3CCc4ccccc43)c(=O)[nH]c2cc1C (configuration not stated)	30*	-2	7	3	11	-21
CC(C)(C)[C@@H]1COC(=O)[C@H](Cc2ccc(F)cc2)C/C=C\C[C@H](CC(=O)N(CCO)Cc2ccccc2)C(=O)N1	3	/	5	30*	3	/
O=C(CN1CSCC1=O)N1CCN(S(=O)(=O)c2ccc(Cl)cc2)CC1	2	/	12	29*	-3	4
Cc1ccc(C2OCC(C)([N+](=O)[O-])CO2)cc1 (configuration not stated)	/	/	-1	1	0	/
O=C(NCCCN1CCOCC1)/C(=C/c1cccnc1)NC(=O)c1ccccc1	0	-2	-2	5	-3	-3
COc1ccc(C2CC(c3ccccc3C(F)(F)F)=NN2c2ccc(S(N)(=O)=O)cc2)cc1 (configuration not stated)	26*	/	5	2	6	/
CC(C)(C)NC(=O)c1ccccc1NC(=O)c1ccc2c(c1)OCO2	2	-10	6	0	3	-29
c1ccc(Oc2c3ccccc3nc3ccccc23)cc1	3	2	/	/	/	-9
COCC(=O)Nc1ccccc1C#N	0	11	-1	-1	-7	14
Cc1ccc(N2C3=C(C(=O)CC(C)(C)C3)C(c3cn(C)nc3C)C3=C2CC(C)(C)CC3=O)cc1	27*	0	1	6	4	-10
COc1ccc(N2CCN(C(=O)c3ccc(CSc4ccccc4)cc3)CC2)cc1	7	-8	5	26*	2	7
Cc1cc(C)cc(OCC(=O)NNC(=O)CN2C(=O)c3ccccc3C2=O)c1	-6	-1	1	1	2	11
O=C(OCC(=O)C12CC3CC(CC(C3)C1)C2)c1ccccc1O	4	/	-2	12	10	/
COc1cccc(CN(C(=O)c2cccs2)C2CCS(=O)(=O)C2)c1 (configuration not stated)	3	1	2	2	4	-11
Cc1nc(NS(=O)(=O)c2ccccc2)sc1NC(=O)Nc1ccc(Cl)cc1	34*	-4	8	4	5	10
O=C(O)COc1ccccc1/C=N/NC(=O)CN1CCN(S(=O)(=O)c2ccc(Br)cc2)CC1	4	-3	3	27*	2	-6
Fc1c(F)c(F)c(N=Cc2ccc3ncccc3c2)c(F)c1F	-2	1	7	3	5	-20
COc1ccc(OC)c(-c2cc(C(=O)Nc3c(C)nn(Cc4ccccc4Cl)c3C)no2)c1	4	12	1	-1	-12	-15
CCOC(=O)C1(Cc2cccc(OC)c2)CCN(C/C=C/c2ccc(OC)cc2)CC1	-5	-13	-1	5	7	-9
Cc1cc(NC(=O)COC(=O)c2ccc(NS(=O)(=O)c3ccc(C)c(C)c3)cc2)no1	-2	25	-1	1	23	-2
COC(=O)c1sc(SC)c(S(=O)(=O)C(C)C)c1N/N=C(\C#N)C(=O)c1ccccc1	11	14	2	10	12	2

Screening data (PubChem)
